Activity calls are given as the source filed them.
Legend:
[1] = E. coli DRC41 culture turbidity changes, primary screen, E. coli filamentation inducer project, strain DRC41, OD650, 48 h (AID 1152);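 further: E. coli MC1000 strain DRC41 lacking acrAB efflux pump and sulA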; conditions: E. coli DRC41 (acrAB sulA), higher = more signal, called active from +8 up or from −8 down
[2] = small-molecule binders of probe aLefty1, primary screen, biochemical, small-molecule microarray, 635/667 nm fluorescence (AID 1153); conditions: higher = more signal;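 further: score merges spot fluorescence with signal-to-noise ratio from the scanned slide images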
[3] = PSAC antagonists in infected red cells, primary screen, cell-based, P. falciparum Indochina, OD700, 1 h (AID 1154); conditions: P. falciparum Indochina infected RBC osmotic lysis, higher = more signal, called active from +8 up or from −8 down
[4] = PSAC antagonists in infected red cells, primary screen, cell-based, P. falciparum Indochina, OD700, 2 h (AID 1155);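 further: lysis reports solute entry through the parasite surface anion channel PSAC; channel blockers reduce lysis of infected cells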; conditions: P. falciparum Indochina infected erythrocytes, osmotic lysis OD700; higher = more signal, called active from +8 up or from −8 down
[5] = osmotic lysis modulators in infected erythrocytes, primary screen, PSAC antagonist project, cell-based, P. falciparum Indochina, OD700, 3 h (AID 1156); conditions: higher = more signal, called active from +8 up or from −8 down
[6] = PSAC antagonists in infected red cells, primary screen, cell-based, P. falciparum Indochina, OD700, 18 h (AID 1157); conditions: P. falciparum Indochina infected erythrocytes, osmotic lysis OD700, 18 h; higher = more signal, called active from +8 up or from −8 down
[7] = modulators of S6 phosphorylation in cells, primary screen, cell-based, A549, cytoblot, luminescence, serum-stimulated (AID 1158); conditions: A549 phospho-S6 cytoblot, 5 h, higher = more signal;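 further: serum-stimulated A549 lung adenocarcinoma cells; signal is phosphorylated S6 detected by cytoblot immunostaining with HRP secondary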
[8] = target: NADPH oxidase 2 (Homo sapiens) (UniProt P04839); assay: NOX2-dependent H2O2 signal modulators, primary screen, NOX inhibitor project, cell-based, HEK293-NOX2, PMA-stimulated, Amplex Red fluorescence (AID 1159); conditions: 45 min, higher = more signal, called active from +8 up or from −8 down; further: test concentration not given here
Sequence of NADPH oxidase 2 (Homo sapiens) (P04839 whole entry, looked up): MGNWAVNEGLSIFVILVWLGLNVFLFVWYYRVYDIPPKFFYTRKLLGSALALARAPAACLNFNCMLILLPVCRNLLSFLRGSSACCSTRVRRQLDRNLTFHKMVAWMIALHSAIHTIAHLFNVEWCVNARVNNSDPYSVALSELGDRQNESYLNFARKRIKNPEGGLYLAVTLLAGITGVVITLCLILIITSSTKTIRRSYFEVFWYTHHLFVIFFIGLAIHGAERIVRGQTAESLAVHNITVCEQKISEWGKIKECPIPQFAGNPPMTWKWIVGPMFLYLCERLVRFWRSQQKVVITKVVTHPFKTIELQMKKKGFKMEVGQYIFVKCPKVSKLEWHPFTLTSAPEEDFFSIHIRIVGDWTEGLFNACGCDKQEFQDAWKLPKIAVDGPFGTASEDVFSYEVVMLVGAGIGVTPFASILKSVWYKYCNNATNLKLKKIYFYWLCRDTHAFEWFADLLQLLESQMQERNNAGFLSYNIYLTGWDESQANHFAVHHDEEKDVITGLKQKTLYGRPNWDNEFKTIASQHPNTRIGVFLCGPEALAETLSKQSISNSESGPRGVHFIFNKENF

[9] = target: NADPH oxidase 4 (Homo sapiens) (UniProt Q9NPH5); assay: NOX4-dependent H2O2 signal modulators, primary screen, NOX inhibitor project, cell-based, HEK293-NOX4, tetracycline-induced, Amplex Red fluorescence (AID 1160); conditions: 45 min, higher = more signal, called active from +8 up or from −8 down
Sequence of NADPH oxidase 4 (Homo sapiens) (Q9NPH5 whole entry, looked up): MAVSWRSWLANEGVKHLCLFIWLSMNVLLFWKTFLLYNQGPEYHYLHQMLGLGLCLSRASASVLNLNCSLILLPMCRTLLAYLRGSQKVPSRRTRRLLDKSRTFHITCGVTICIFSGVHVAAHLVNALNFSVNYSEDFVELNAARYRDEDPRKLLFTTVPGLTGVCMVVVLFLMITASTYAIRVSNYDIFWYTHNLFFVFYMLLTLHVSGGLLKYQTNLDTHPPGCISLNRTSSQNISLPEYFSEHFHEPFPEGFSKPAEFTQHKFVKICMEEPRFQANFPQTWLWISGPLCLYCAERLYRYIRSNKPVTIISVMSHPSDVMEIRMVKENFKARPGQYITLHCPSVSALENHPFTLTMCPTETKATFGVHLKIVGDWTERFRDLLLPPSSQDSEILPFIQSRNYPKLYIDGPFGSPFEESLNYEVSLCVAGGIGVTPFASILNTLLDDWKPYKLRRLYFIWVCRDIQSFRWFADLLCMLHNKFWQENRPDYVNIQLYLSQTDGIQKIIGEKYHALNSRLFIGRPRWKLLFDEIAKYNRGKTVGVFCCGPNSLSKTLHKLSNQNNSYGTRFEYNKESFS

[10] = target: NADPH oxidase 5 (Homo sapiens) (UniProt Q96PH1); assay: NOX5-dependent H2O2 signal modulators, primary screen, NOX inhibitor project, cell-based, HEK293-NOX5, Amplex Red fluorescence (AID 1161); conditions: HEK293-NOX5, ionomycin, 45 min, higher = more signal
Sequence of NADPH oxidase 5 (Homo sapiens) (Q96PH1 whole entry, looked up): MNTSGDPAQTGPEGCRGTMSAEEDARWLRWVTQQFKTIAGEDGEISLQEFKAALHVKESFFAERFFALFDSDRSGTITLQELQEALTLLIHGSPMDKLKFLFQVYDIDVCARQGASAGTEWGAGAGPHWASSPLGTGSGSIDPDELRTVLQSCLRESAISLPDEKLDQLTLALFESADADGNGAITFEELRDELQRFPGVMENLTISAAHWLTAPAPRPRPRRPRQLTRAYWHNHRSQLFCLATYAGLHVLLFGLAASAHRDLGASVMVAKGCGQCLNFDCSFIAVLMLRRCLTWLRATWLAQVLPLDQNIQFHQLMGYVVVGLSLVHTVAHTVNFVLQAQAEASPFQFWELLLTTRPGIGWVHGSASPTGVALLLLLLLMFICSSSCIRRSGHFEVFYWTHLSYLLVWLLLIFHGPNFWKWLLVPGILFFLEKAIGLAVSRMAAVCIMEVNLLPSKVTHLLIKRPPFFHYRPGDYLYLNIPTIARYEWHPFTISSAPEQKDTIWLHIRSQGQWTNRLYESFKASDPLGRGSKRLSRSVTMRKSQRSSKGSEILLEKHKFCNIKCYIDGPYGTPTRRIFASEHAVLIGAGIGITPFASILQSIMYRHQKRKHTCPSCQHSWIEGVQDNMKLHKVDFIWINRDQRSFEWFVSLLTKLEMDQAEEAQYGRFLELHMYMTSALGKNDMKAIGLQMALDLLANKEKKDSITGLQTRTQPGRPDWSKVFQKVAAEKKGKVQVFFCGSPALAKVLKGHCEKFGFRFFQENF

[11] = A549 cell viability effects, profiling panel, calcein-AM fluorescence, 48 h, basal (AID 1162); conditions: higher = more signal; further: test concentration not given here
[12] = adipocyte viability effects, profiling panel, cell-based, 3T3-L1 adipocytes, calcein-AM fluorescence, 48 h, basal (AID 1163); conditions: 3T3-L1 adipocytes viability, higher = more signal; further: test concentration not given here
[13] = HepG2 cell viability effects, profiling panel, calcein-AM fluorescence, 48 h, basal (AID 1164); conditions: higher = more signal; further: test concentration not given here
[14] = MM1S cell viability effects, profiling panel, calcein-AM fluorescence, 48 h, basal (AID 1165); conditions: higher = more signal;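 further: viability of MM1S multiple myeloma cells under basal unstimulated conditions; test concentration not given here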
[15] = basal RPMI8226 viability, no added stimulus, profiling panel, cell-based, calcein-AM fluorescence, 48 h, PK04 Diversity Set (AID 1166); conditions: RPMI8226 myeloma viability, higher = more signal;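 further: cells grown under basal conditions without added stimulus; test concentration not given here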
[16] = basal HepG2 mitochondrial membrane potential changes, profiling panel, cell-based, JC-1 fluorescence, 24 h, 100 nL compound (AID 1167); conditions: higher = more signal; further: test concentration not given here
[17] = basal 3T3-L1 adipocyte mitochondrial potential changes, profiling panel, cell-based, JC-1 fluorescence, 3T3-L1 adipocytes, 24 h, 100 nL compound (AID 1168); conditions: JC-1 mitochondrial fluorescence, higher = more signal, called active from +8 up or from −8 down; further: test concentration not given here
[18] = basal RPMI8226 mitochondrial membrane potential changes, profiling panel, cell-based, JC-1 fluorescence, 24 h, 100 nL compound (AID 1169); conditions: RPMI8226 myeloma, JC-1 mitochondrial potential fluorescence, higher = more signal; further: test concentration not given here
[19] = basal MM1S mitochondrial membrane potential changes, profiling panel, cell-based, JC-1 fluorescence, 24 h, 100 nL compound (AID 1170); conditions: higher = more signal; further: test concentration not given here
[20] = A549 lung cancer cell viability effects, profiling panel, resazurin fluorescence, 24 h, PK04 Diversity Set (AID 1171); conditions: higher = more signal, called active from +8 up or from −8 down; further: test concentration not given here

SMILES	z-score [1]	composite z-score [2]	z-score [3]	z-score [4]	z-score [5]	z-score [6]	z-score [7]	z-score [8]	z-score [9]	z-score [10]	z-score [11]	z-score [12]	z-score [13]	z-score [14]	z-score [15]	z-score [16]	z-score [17]	z-score [18]	z-score [19]	z-score [20]
COCCn1c(C(=O)N2CCCC2)cc2c1C[C@H]1CN(C(=O)c3ccccc3)[C@@](Cc3ccccc3)(C(=O)OC)[C@@H]21	-0.91 (inactive)	1.46	1.46 (inactive)	0.103 (inactive)	1.98 (inactive)	1.01 (inactive)	1.09	0.582 (inactive)	-0.6 (inactive)	-3.94	-1.94	-0.239	-0.768	0.0841	-1.37	0.678	-0.416 (inactive)	-0.803	-0.688	-0.0413 (inactive)
CCCC[C@@H](O)C1=C(COC)Cn2c(=O)n(-c3ccccc3)c(=O)n2[C@H]1CO	4.01 (inactive)	-0.224	-0.0913 (inactive)	-0.696 (inactive)	-0.304 (inactive)	-2.74 (inactive)	1.9	-1.55 (inactive)	0.208 (inactive)	0.716	0.281	0.122	0.166	0.103	0.337	0.376	-0.301 (inactive)	-0.197	0.794	-0.783 (inactive)
COCCOC(=O)N1C(=O)[C@@]2(c3cc(C#CCC(C(=O)OC)C(=O)OC)ccc31)[C@H](C(=O)N1CCCCCCC1)[C@H]1C(=O)O[C@H](c3ccccc3)[C@H](c3ccccc3)N1[C@@H]2c1ccccc1OCCO	0.822 (inactive)	2.72	2.04 (inactive)	-0.228 (inactive)	0.489 (inactive)	-1.21 (inactive)	2.14	-0.817 (inactive)	-0.194 (inactive)	-1.87	-0.143	1.83	0.0429	-0.284	-1.56	-0.747	2.14 (inactive)	-0.124	-0.892	0.822 (inactive)
C[N+](C)(C)CCCCCCNC(=O)[C@H]1C[C@H]2C(=O)NCC(=O)N2[C@H]1c1cccc(OCCO)c1	-0.191 (inactive)	-0.259	2.76 (inactive)	0.462 (inactive)	-1.36 (inactive)	0.179 (inactive)	0.142	0.752 (inactive)	1.12 (inactive)	1.24	-0.292	-0.207	-0.528	0.112	0.579	-1.52	-0.529 (inactive)	0.0573	0.127	0.749 (inactive)
COCC1=C([C@H](O)CCc2ccccc2)[C@H](CO)n2c(=O)n(-c3ccccc3)c(=O)n2C1	3.47 (inactive)	-0.409	2.67 (inactive)	-0.913 (inactive)	-0.618 (inactive)	-1.61 (inactive)	1.72	-0.638 (inactive)	-2.05 (inactive)	-0.659	0.119	0.102	0.925	0.572	-0.221	-0.835	-0.596 (inactive)	-0.309	-1.37	-0.619 (inactive)
C=CC[C@@]1(C(=O)O)N=C(c2ccc(OCCCO)cc2)O[C@@H]1c1ccccc1CN=[N+]=[N-]	0.578 (inactive)	-0.335	25.8 (active)	16.5 (active)	1.15 (inactive)	1.71 (inactive)	0.842	-0.235 (inactive)	1.24 (inactive)	0.186	-0.473	0.891	0.545	0.15	0.0466	0.171	-0.164 (inactive)	-0.973	-1.54	0.611 (inactive)
COC(=O)c1c(CC[C@@H](CO)NC(=O)N[C@@H](Cc2ccccc2)Cn2cc(-c3cncn3C)nn2)oc(C(C)=O)c1C(=O)OC	0.922 (inactive)	-0.147	1.49 (inactive)	-0.182 (inactive)	1.29 (inactive)	-0.277 (inactive)	1.22	-5.64 (inactive)	-2.01 (inactive)	-3.3	-0.184	1.15	-0.382	0.732	-1.81	-0.321	0.724 (inactive)	-0.442	-0.322	-0.208 (inactive)
COc1ccc([Si](C)(C)[C@H]2[C@H](CCO)O[C@@]3(C(=O)N(Cc4ccccc4)c4ccc(N(C=O)c5ccccc5)cc43)[C@@H]2C)cc1	0.352 (inactive)	0.0927	5.68 (inactive)	2.52 (inactive)	1.12 (inactive)	1.28 (inactive)	0.456	-0.98 (inactive)	0.184 (inactive)	1.23	-0.108	0.288	-3.3	-0.622	-2.82	0.553	-0.00912 (inactive)	-0.914	-1.27	-1.25 (inactive)
CCCC=C(CCC)[C@@H](NS(=O)(=O)c1ccc(Cl)cc1)c1ccccc1	-2.04 (inactive)	0.345	1.02 (inactive)	0.1 (inactive)	1.16 (inactive)	0.814 (inactive)	0.717	-1.64 (inactive)	-3.24 (inactive)	1.59	-1.61	-0.224	-1.42	-1.18	-3.77	-3.69	0.0744 (inactive)	-0.372	-0.676	2.17 (inactive)
CCN(CC)c1ccc(N2CC=CC34O[C@@H]5C=CCOC(=O)[C@@H]5[C@H]3C(=O)N(CCCO)[C@@H]4C2=O)cc1 (stereo not given in full)	1.33 (inactive)	0.027	0.246 (inactive)	-0.655 (inactive)	0.649 (inactive)	-1.36 (inactive)	4.3	-0.0266 (inactive)	-0.497 (inactive)	0.785	-0.0867	1.85	-0.244	1.8	0.28	0.432	0.604 (inactive)	0.19	0.536	-0.481 (inactive)
CCOC(=O)C1=CC[C@@H](c2ccccc2Cl)N(S(=O)(=O)c2ccc(C)cc2)[C@H]1c1cccc(OC)c1	-1.44 (inactive)	0.0082	1.23 (inactive)	1.16 (inactive)	0.106 (inactive)	0.362 (inactive)	-0.401	0.78 (inactive)	0.238 (inactive)	0.113	-0.698	-1.56	-0.467	-0.744	0.688	0.405	-1.39 (inactive)	0.702	-0.539	0.219 (inactive)
COC(=O)[C@@H]1N=C(c2ccc(OCCCO)cc2)O[C@@H]1c1ccccc1CN=[N+]=[N-]	0.664 (inactive)	0.881	25 (active)	9.39 (active)	-0.5 (inactive)	1.33 (inactive)	-0.239	-0.817 (inactive)	0.827 (inactive)	0.0949	0.432	-0.446	-0.198	-0.329	-0.717	-1.07	1.43 (inactive)	-0.16	-0.741	1.07 (inactive)
CC(C)[Si](C#CCCCC#N)(O[C@H](c1ccccc1)c1cn([C@H](C)c2ccccc2)nn1)C(C)C	1.03 (inactive)	-0.0984	1.66 (inactive)	0.878 (inactive)	0.0478 (inactive)	0.211 (inactive)	0.147	1.19 (inactive)	0.406 (inactive)	0.255	-1.38	-0.348	0.571	-0.057	-2.68	6.54	-0.289 (inactive)	0.0785	-0.733	1.07 (inactive)
COCCOC(=O)N1C(=O)[C@@]2(c3cc(C#CCCO)ccc31)[C@H](C(=O)N1CCc3cc(OC)c(OC)cc3C1)[C@H]1C(=O)O[C@H](c3ccccc3)[C@H](c3ccccc3)N1[C@@H]2c1ccccc1OCCO	0.718 (inactive)	1.33	3.62 (inactive)	0.928 (inactive)	1.6 (inactive)	1.05 (inactive)	0.0854	1.72 (inactive)	1.7 (inactive)	-0.204	0.373	0.514	1.61	1.1	0.458	0.228	1.58 (inactive)	-0.647	-1.23	0.456 (inactive)
CCCCN1CC=CC23O[C@@H]4C=CCOC(=O)[C@@H]4[C@H]2C(=O)N(CCO)[C@@H]3C1=O (stereo not given in full)	-0.492 (inactive)	0.175	-0.366 (inactive)	0.574 (inactive)	0.349 (inactive)	0.381 (inactive)	-0.415	1.51 (inactive)	1.08 (inactive)	0.669	0.0738	-0.426	0.442	-1.05	0.342	-0.454	0.302 (inactive)	0.837	-0.209	-0.437 (inactive)
CC(C)(C)OC(=O)CC[C@]1(C(=O)N2CCOCC2)N=C(c2ccc(OCCCO)cc2)O[C@H]1c1ccccc1CN=[N+]=[N-]	-0.47 (inactive)	0.705	13.9 (active)	1.71 (inactive)	1.05 (inactive)	0.421 (inactive)	0.705	-1.34 (inactive)	0.181 (inactive)	-0.476	-0.385	0.0723	0.209	-0.411	-0.563	0.432	-0.0219 (inactive)	-0.166	-0.324	0.734 (inactive)
COC(=O)[C@@]1(Cc2ccccc2)[C@@H]2[C@@H](CC(=O)[C@H]2CC(=O)C(=O)N(C)C)CN1C(=O)c1ccccc1	-0.655 (inactive)	0.0811	2.19 (inactive)	0.543 (inactive)	0.0132 (inactive)	0.738 (inactive)	-0.268	0.984 (inactive)	0.766 (inactive)	-0.461	0.258	-0.103	0.0925	-0.822	0.397	1.23	-0.239 (inactive)	0.209	-1.31	-0.658 (inactive)

From PubChem BioAssay
